Measured values from publication PMC5540273 (PLoS ONE, 2017).

test system: TXK; settings: concentration: 1 μM, replicates: in singlicate; n = 1
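Note: KINOMEscan kinase panel screen.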

Compared with O=C(NOCC1CC1)c1ccc(F)c(F)c1Nc1ccc(I)cc1Cl, O=C(Nc1n[nH]c2cc(-c3cccc(F)c3)ccc12)C1CC1 [SB-735464] is higher in “%Inh” value: 0% for the first, 14% for the second.

C[C@@H](Oc1cc(-n2cnc3ccc(NC(=O)NC(C)(C)C)cc32)sc1C(N)=O)c1ccccc1Cl [GSK346294] and COc1ccc(Nc2nccc(N3CCC(NC(=O)Nc4cccc(C(C)=O)c4)C3)n2)cc1 (centres unmarked) [GSK1379731] are the same in “%Inh” value: 0% for the first, 0% for the second.

Cc1nnc(-c2ccc(C)c(-c3ccc(C(=O)Nc4ccc(NS(C)(=O)=O)cc4)cc3)c2)o1 [GW702865] and Cc1nnc(-c2ccc3ncc(-c4ccc(S(C)=O)cc4)n3c2)o1 (centres unmarked) are the same in “%Inh” value: 0% for the first, 0% for the second.

First: N#Cc1ccc(-c2cc(-c3c[nH]nc3-c3ccccn3)ccn2)cc1 [GW693028]
Second: c1ccc(-c2n[nH]cc2-c2ccnc3ccccc23)nc1 [GW271431]
The “%Inh” value of the first is higher: 6% for the first, 4% for the second.

Compared with Cn1cc(-c2ccc3c(c2)CCN3C(=O)Cc2ccccc2Cl)c2c(N)ncnc21 [GSK2608885], O=C1NC(=O)C(N2CCc3ccccc32)=C1c1cccc(Cl)c1 [SB-408010] is lower in “%Inh” value: 85% for the first, 0% for the second.

Compared with CC(C)Oc1ccc2c(-c3ccnc(Nc4ccc(N5CCN(C)CC5)cc4)n3)cnn2n1 [GW696155], O=C(NCCCN1CCOCC1)c1cccc(Nc2nccc(Nc3ccc(Oc4ccccc4)cc3)n2)c1 [GW663929] is lower in “%Inh” value: 13% for the first, 0% for the second.

COc1cc2c(cc1OC[C@@H](O)CO)ncc1c3ccc(C#N)cc3[nH]c21 and N#Cc1c(N2CCOCC2)sc(-c2ccn[nH]2)c1-c1ccc(Cl)cc1 are the same in “%Inh” value: 0% for the first, 0% for the second.

First: CN(C1=C(c2ccccc2)C(=O)NC1=O)c1ccccc1 [SB-334860]
Second: NCC(NC(=O)c1cc(-c2cn[nH]c2)c(-c2ccnc3[nH]ccc23)s1)c1ccccc1.O=C(O)C(F)(F)F.O=C(O)C(F)(F)F (centres unmarked) [GSK1325775]
The “%Inh” value of the first is higher: 83% for the first, 10% for the second.

Going from Fc1ccc(-c2nn3c(OCC(F)(F)F)cccc3c2-c2ccncc2)cc1 [GW514784] to Cl.Nc1ncnc2occ(-c3ccc(NC(=O)Nc4cc(C(F)(F)F)ccc4F)cc3)c12 [SB-707548], the “%Inh” value falls from 18% to 0%.

First: NS(=O)(=O)CCc1cccc(Nc2nccc(-c3c(-c4cccc(NC(=O)c5c(F)cccc5F)c4)nn4ccccc34)n2)c1 [GSK336735]
Second: Nc1nc(-c2ccc3c(N)n[nH]c3c2)cc(N2CCCC2)n1 [GSK2227430]
The “%Inh” value of the first is higher: 90.1% for the first, 0% for the second.
